Reference: publication PMC4336329 (PLoS ONE, 2015)
Hit rate of the full screen: of about 310,000 compounds, about 2,200 (0.71%) showed an effect of 50% or more. The effect is printed as a negative number. The full list was thinned out, with strong results kept by preference.

Target: human ether-à-go-go-related gene (hERG) potassium channel (human, UniProt Q12809)
Test: primary screen, population patch clamp on CHO cells stably expressing hERG; higher = less effect of the substance

Chain of human ether-à-go-go-related gene (hERG) potassium channel (Q12809 whole entry, looked up): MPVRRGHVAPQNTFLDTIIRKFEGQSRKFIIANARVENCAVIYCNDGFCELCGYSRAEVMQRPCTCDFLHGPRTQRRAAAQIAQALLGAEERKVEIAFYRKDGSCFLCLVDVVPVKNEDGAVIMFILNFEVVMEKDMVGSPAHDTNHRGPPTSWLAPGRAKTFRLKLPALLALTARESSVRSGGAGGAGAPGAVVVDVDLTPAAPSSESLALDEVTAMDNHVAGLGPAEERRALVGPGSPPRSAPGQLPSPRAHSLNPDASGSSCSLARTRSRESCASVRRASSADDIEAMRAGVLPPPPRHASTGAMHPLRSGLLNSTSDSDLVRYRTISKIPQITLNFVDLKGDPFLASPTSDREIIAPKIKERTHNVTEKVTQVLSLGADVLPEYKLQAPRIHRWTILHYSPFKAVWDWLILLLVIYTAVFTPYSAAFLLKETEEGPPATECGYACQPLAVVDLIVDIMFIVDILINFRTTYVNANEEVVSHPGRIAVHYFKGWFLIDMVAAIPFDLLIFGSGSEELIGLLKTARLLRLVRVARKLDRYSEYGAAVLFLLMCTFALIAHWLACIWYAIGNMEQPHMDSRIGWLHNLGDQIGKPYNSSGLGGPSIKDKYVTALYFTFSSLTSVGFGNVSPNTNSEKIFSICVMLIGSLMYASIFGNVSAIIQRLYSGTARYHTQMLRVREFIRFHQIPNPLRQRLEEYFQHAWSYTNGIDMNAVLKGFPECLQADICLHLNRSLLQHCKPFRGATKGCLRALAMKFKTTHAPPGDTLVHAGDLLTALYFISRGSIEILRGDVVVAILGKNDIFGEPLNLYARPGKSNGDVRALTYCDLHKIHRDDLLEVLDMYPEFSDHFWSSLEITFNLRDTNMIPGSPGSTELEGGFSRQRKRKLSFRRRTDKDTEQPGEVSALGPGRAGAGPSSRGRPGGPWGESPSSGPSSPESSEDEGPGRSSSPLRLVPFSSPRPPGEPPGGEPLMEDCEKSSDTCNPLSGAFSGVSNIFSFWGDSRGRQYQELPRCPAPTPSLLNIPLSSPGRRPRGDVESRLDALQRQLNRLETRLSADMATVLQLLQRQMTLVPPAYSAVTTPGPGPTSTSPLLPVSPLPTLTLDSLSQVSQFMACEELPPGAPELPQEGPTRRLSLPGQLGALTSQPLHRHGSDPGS

Question: With `COc1ccc(NS(=O)(=O)c2ccc(O)c(C(=O)OCC(=O)N3CC(C)OC(C)C3)c2)cc1` (stereo not shown) as the molecule, how does the “hERG current change (%, negative = inhibition) at 1uM” value read?
Answer: 12.3%

Question: Which “hERG current change (%, negative = inhibition) at 1uM” value does the source give for `O=C(c1cc(COc2ccc3ncccc3c2)on1)N1CCCC1` here?
Answer: 13.5%

Question: With `CCOC(=O)CNc1c(-c2ccc(OC)cc2)nc2ccc(Cl)cn12` as the molecule, how does the “hERG current change (%, negative = inhibition) at 1uM” value read?
Answer: -68.4%

Question: For `CS(=O)(=O)Nc1ccc(C(=O)N2CCN(c3ccccc3)CC2)cc1`, which “hERG current change (%, negative = inhibition) at 1uM” value is on record?
Answer: -31.4%

Question: With `COc1ccc(C(=O)N/C(=C/c2cccs2)C(=O)NCCCn2ccnc2)cc1OC` as the molecule, how does the “hERG current change (%, negative = inhibition) at 1uM” value read?
Answer: 0.585%

Question: Which “hERG current change (%, negative = inhibition) at 1uM” value does the source give for `CCOC(=O)C1(CCOC)CCN(Cc2cccc(OCc3ccccc3)c2)CC1` here?
Answer: 3.99%

Question: With `O=C(NCc1ccccc1)/C(=C\c1ccccc1)NC(=O)c1ccco1` as the molecule, how does the “hERG current change (%, negative = inhibition) at 1uM” value read?
Answer: 11.9%

Question: For `Cl.c1ccc(N2CCN(c3nc(NCc4ccco4)c4ccccc4n3)CC2)cc1`, which “hERG current change (%, negative = inhibition) at 1uM” value is on record?
Answer: -9.89%

Question: `Cn1nc(C(F)(F)F)cc1C(=O)O` was tested. Which “hERG current change (%, negative = inhibition) at 1uM” value did it give?
Answer: 17.3%

Question: Which “hERG current change (%, negative = inhibition) at 1uM” value does the source give for `CCOc1ccc2nc(C)cc(Nc3ccc(N4CCOCC4)cc3)c2c1.Cl` here?
Answer: -60.6%

Question: With `Cc1csc(NC(=O)CSc2nncs2)n1` as the molecule, how does the “hERG current change (%, negative = inhibition) at 1uM” value read?
Answer: 8.29%

Question: `Cc1ccc(C(=O)N[C@@H](C)CN2C3=NC[C@H](C(C)C)N3C[C@H]2Cc2ccc(O)cc2)cc1Br` was tested. Which “hERG current change (%, negative = inhibition) at 1uM” value did it give?
Answer: -34.3%

Question: `COc1cc(CN2CCN(CCCc3ccccc3)CC2CCO)cc(OC)c1` (stereo not shown) was tested. Which “hERG current change (%, negative = inhibition) at 1uM” value did it give?
Answer: -46.8%

Question: `Cc1ccc(S(=O)(=O)N2CCN(CC(=O)NC3CCCc4ccccc43)CC2)cc1C.O=C(O)C(=O)O` (stereo not shown) was tested. Which “hERG current change (%, negative = inhibition) at 1uM” value did it give?
Answer: 1.77%

Question: How did the “hERG current change (%, negative = inhibition) at 1uM” value turn out when `Cc1ccsc1C(=O)C1CCCN(Cc2ccccc2O)C1` (stereo not shown) was run?
Answer: -3.16%

Question: With `Cc1ccc(Cn2c(SCC(C)C)nc3c2c(=O)[nH]c(=O)n3C)cc1` as the molecule, how does the “hERG current change (%, negative = inhibition) at 1uM” value read?
Answer: 9.48%

Question: `COc1ccc(NC(=O)CN2CCN(CC(=O)Nc3ccccc3Cl)CC2)c(OC)c1` was tested. Which “hERG current change (%, negative = inhibition) at 1uM” value did it give?
Answer: -48%

Question: For `O=C(NCCN1CCOCC1)/C(=C\c1ccc(Br)cc1)NC(=O)c1cccs1`, which “hERG current change (%, negative = inhibition) at 1uM” value is on record?
Answer: -54%

Question: With `O=C(CCCN1CCC(O)(c2ccc(Br)cc2)CC1)c1ccc(F)cc1` as the molecule, how does the “hERG current change (%, negative = inhibition) at 1uM” value read?
Answer: -75.7%

Question: How did the “hERG current change (%, negative = inhibition) at 1uM” value turn out when `CN1CCN(CCCC(=O)c2ccc(F)cc2)CC1.Cl` was run?
Answer: -1.2%

Question: How did the “hERG current change (%, negative = inhibition) at 1uM” value turn out when `CCCCNC(=O)CCCN1C(=O)c2cccnc2Sc2ccccc21` was run?
Answer: 14.1%

Question: With `CC(C)n1c(N2CCN(CC(=O)NCc3cccs3)CC2)nc2ccccc21` as the molecule, how does the “hERG current change (%, negative = inhibition) at 1uM” value read?
Answer: -30.9%

Question: `O=C(CSc1nc(O)cc(=O)[nH]1)Nc1ccc2c(c1)CCC2` was tested. Which “hERG current change (%, negative = inhibition) at 1uM” value did it give?
Answer: 18.4%

Question: Which “hERG current change (%, negative = inhibition) at 1uM” value does the source give for `Cc1ccc(Nc2nc(N)nc(CSc3nc(C)cc(C)n3)n2)cc1` here?
Answer: 8.5%

Question: With `O=C(c1ccco1)N1CCN(Cc2nnc(-c3cccc(Br)c3)o2)CC1` as the molecule, how does the “hERG current change (%, negative = inhibition) at 1uM” value read?
Answer: -51.6%

Question: Which “hERG current change (%, negative = inhibition) at 1uM” value does the source give for `CN(C)c1ccc(C(=O)c2ccccc2C(=O)O)c(O)c1` here?
Answer: 13.2%

Question: Which “hERG current change (%, negative = inhibition) at 1uM” value does the source give for `COc1ccc(OCC(O)COc2ccc(C(=O)O)cc2)cc1` (stereo not shown) here?
Answer: 8.21%

Question: With `CCOCCCNC(=S)Nc1cc(OCC)c(NC(=O)c2ccco2)cc1OCC` as the molecule, how does the “hERG current change (%, negative = inhibition) at 1uM” value read?
Answer: 7.7%

Question: `CCOC(=O)/C(=C/Nc1ccc(F)c(F)c1)[N+](=O)[O-]` was tested. Which “hERG current change (%, negative = inhibition) at 1uM” value did it give?
Answer: 13%

Question: How did the “hERG current change (%, negative = inhibition) at 1uM” value turn out when `O=C(CCS(=O)(=O)c1ccc2c(c1)NC(=O)CO2)NCCc1ccccc1` was run?
Answer: 9.02%

Question: Which “hERG current change (%, negative = inhibition) at 1uM” value does the source give for `CC1(C)CC(NC(=O)COc2ccc3ccc(=O)oc3c2)CC(C)(C)N1` here?
Answer: 13.6%

Question: For `COc1cccc2sc(N(CCCN(C)C)C(=O)COc3ccc(Cl)cc3)nc12.Cl`, which “hERG current change (%, negative = inhibition) at 1uM” value is on record?
Answer: -68.9%

Question: `CCOC(=O)N/N=C/c1ccc(C)o1` was tested. Which “hERG current change (%, negative = inhibition) at 1uM” value did it give?
Answer: 5.21%

Question: For `Cc1ccc(Cl)cc1NC(=O)CCS(=O)(=O)c1cccc2nonc12`, which “hERG current change (%, negative = inhibition) at 1uM” value is on record?
Answer: 10.8%

Question: Which “hERG current change (%, negative = inhibition) at 1uM” value does the source give for `COc1ccc(-c2c[n+]3c4n2CCCCC4=C(c2ccccc2)C3)cc1.[Br-]` here?
Answer: -74.7%

Question: For `Cc1ccsc1C(=O)C1CCCN(Cc2cccn2-c2ccc(Cl)cn2)C1` (stereo not shown), which “hERG current change (%, negative = inhibition) at 1uM” value is on record?
Answer: -84.3%

Question: With `CCOc1ccc(CN2CCN(CC3CC3)CC2CCO)cc1` (stereo not shown) as the molecule, how does the “hERG current change (%, negative = inhibition) at 1uM” value read?
Answer: -20.7%

Question: Which “hERG current change (%, negative = inhibition) at 1uM” value does the source give for `Nc1nc(CN2CCN(Cc3ccccc3)CC2)nc(Nc2ccccc2)n1` here?
Answer: -56.3%

Question: With `CCOC(=O)C1CCCN(Cc2nc(N)nc(Nc3ccccc3)n2)C1` (stereo not shown) as the molecule, how does the “hERG current change (%, negative = inhibition) at 1uM” value read?
Answer: -18.6%

Question: `Cc1cc(C)n(-c2nc(-c3ccccc3)cs2)n1` was tested. Which “hERG current change (%, negative = inhibition) at 1uM” value did it give?
Answer: 1.91%

Question: `Cc1cccn2c(=O)c3cc(C(=O)NC4CCCC4)n(C)c3nc12` was tested. Which “hERG current change (%, negative = inhibition) at 1uM” value did it give?
Answer: 9.12%

Question: With `Cc1ccc(C(=O)Oc2ccc(Cl)c3cccnc23)cc1[N+](=O)[O-]` as the molecule, how does the “hERG current change (%, negative = inhibition) at 1uM” value read?
Answer: 15%

Question: `COc1ccc2c(C=O)c[nH]c2c1` was tested. Which “hERG current change (%, negative = inhibition) at 1uM” value did it give?
Answer: 6.81%

Question: For `COc1ccc(N2C(=O)C(Cl)=C(Nc3ccccc3OC)C2=O)cc1`, which “hERG current change (%, negative = inhibition) at 1uM” value is on record?
Answer: 2.56%

Question: How did the “hERG current change (%, negative = inhibition) at 1uM” value turn out when `Cc1cc(OCCN2CCOCC2)ccc1[N+](=O)[O-].O=C(O)C(=O)O` was run?
Answer: 10.6%

Question: How did the “hERG current change (%, negative = inhibition) at 1uM” value turn out when `O=C(Nc1ccc2oc(=O)ccc2c1)c1cccnc1Cl` was run?
Answer: -2.76%
